The full list was thinned out, with hits kept by preference.
HIV RNase H inh-1 = blocks HIV-1 RNase H cleavage of RNA/DNA duplex. P04585. RT-RNase H RNA/DNA duplex cleavage, fluorescence. inhibition, % at 10 µM. actives 1.9% (n = 65,000); in the data active = inhibition above about 50%
HIV RNase H inh-2 = confirmation of HIV-1 reverse transcriptase RNase H inhibitors; shares compounds with HIV RNase H inh-1; Recombinant RT RNase H, fluorescent RNA/DNA duplex cleavage; inhibition, % at 10 µM; actives 39% (n = 1,000); in the data active = inhibition above about 48%; inconclusive = no clear call, values can overlap the other calls
Numbers without * were called inactive; u = inconclusive.

SMILES | HIV RNase H inh-1 | others
COC(=O)CN(c1ccccn1)S(=O)(=O)c1ccccc1 | 73* | HIV RNase H inh-2=37
CC(C)COCC1CC2(CC(C)(c3csc(N)n3)OC2=O)C(=O)O1 (stereo not given) | 1
Nc1c(C(=O)NC2CCCCC2)c2nc3ccccc3nc2n1/N=C/c1ccco1 | 6
COc1ccccc1NC(=O)c1cc2ccccc2o/c1=N\O | 89* | HIV RNase H inh-2=-4
COC(=O)c1c(NC(=O)C2CC2)sc2c1CCCC2 | -28
COc1ccc(S(=O)(=O)Nc2ccccc2C(F)(F)F)cc1 | -16
COc1ccc(N(Cc2cc(=O)[nH]c3ccccc23)C(=O)c2ccco2)cc1 | 9
O=C(NCc1ccco1)c1cc(-c2cccnc2)nc2ccccc12 | 5
CCOc1cc2[nH]c(=O)n(CCCCCC(=O)NCc3ccc4c(c3)OCO4)c(=O)c2cc1OCC | -5
O=C(COn1nnc2ccc(Cl)cc21)NCc1ccccc1 | -12
CCSc1cnc(-c2ccccc2)n1CC | -15
CCOC(=O)C(C(C)=O)c1c(Br)c(O)c(O)c2c(C(=O)c3ccc(C)cc3)coc12 (stereo not given) | 95* | HIV RNase H inh-2=63*
COc1ccc(-c2cc(C(=O)NCCc3ccccc3)no2)cc1OC | -6
CC1(C)Oc2ccc(C(=O)NC3CCCC3)cc2N(CC(=O)NC2CCCCC2)C1=O | 73* | HIV RNase H inh-2=48
O=S(=O)(Nc1cccnc1)c1ccc(Cl)c(C(F)(F)F)c1 | -11
Cc1onc(-c2ccccc2)c1C(=O)Nc1sc2c(c1C(N)=O)CCC2 | -11
O=C(c1cccs1)N1CCN(C/C=C/c2ccccc2)CC1 | -2
C=CCNc1nc(C2(C)CC3(CC(C)(C)OC3=O)C(=O)O2)cs1 (stereo not given) | 57* | HIV RNase H inh-2=24
Cn1c(=O)n(CCc2ccccc2)c(=O)c2c1nc1n2CCN1c1ccccc1 | 9
O=C1C2C3C=CC(C3)C2C(=O)N1CNc1ccc(O)cc1 (stereo not given) | 80* | HIV RNase H inh-2=16
CCCCC(SCC(=O)Nc1ccccc1)C(=O)O (stereo not given) | 5
O=C(CN1CCOCC1)OCCCC1CCCCC1 | 5
CCCCS(=O)CC(COCc1ccccc1)OC(=O)CSc1nc(C)cc(C)n1 (stereo not given) | -10
CC(C)c1cc(NC(=O)CSc2nnc(-c3ccccc3F)n2C)on1 | 2
Cn1c(N)c(C#N)c2c(c1=S)CSC(C)(C)C2 | 19
SMILES | HIV RNase H inh-1 | others
COc1ccc(OC)c(NC(=O)c2cc(-c3cc(Cl)ccc3O)n[nH]2)c1 | 24
Cc1nc(-c2cccc(S(=O)(=O)N3CCOCC3)c2)cs1 | 78* | HIV RNase H inh-2=58*
O=C(c1ccc(S(=O)(=O)N2CCCCCC2)cc1)N1CCN(c2ccccn2)CC1 | -3
N#Cc1sc2nc(-c3ccccc3)cc(-c3ccco3)c2c1N | 95* | HIV RNase H inh-2=-5
C=CCNS(=O)(=O)c1ccc(OCC(=O)OC)cc1 | -6
Cc1sc2nc(SCC(=O)NCc3ccco3)n(-c3ccccc3)c(=O)c2c1C | 27
O=C(Nc1sc2c(c1C(=O)NC1CCCCC1)CCC2)c1ccco1 | 24
CCC(=O)Oc1oc(-c2ccccc2)nc1C=Nc1ccccc1OC | -6
Cc1cc(NC(=O)CSc2nc(-c3ccc(F)cc3)cs2)no1 | -2
CC(C)OC(=O)C1C(=O)CC(C)(O)C(C(=O)OC(C)C)C1c1cccc(O)c1 (stereo not given) | -7
Cc1sc2nc(SCC(=O)NCc3ccco3)n(C)c(=O)c2c1C | -7
Cc1cc(SCC(N)=O)nc(SCC(=O)c2ccccc2)n1 | -10
O=C(CCCn1c(SCC(=O)NC2CCCCC2)nc2ccccc2c1=O)NCC1CCCO1 (stereo not given) | -3
Cc1nc(N2CCN(c3ccccc3)CC2)nc2c1C(=O)CC(C)C2 (stereo not given) | -8
C/C(N)=C(/C#N)C(=O)CSc1nnc(-c2ccc(OC(F)F)cc2)o1 | -4
N=C1C(c2nc3ccccc3c(=O)[nH]2)=C(O)CN1CCc1ccccc1 | 75* | HIV RNase H inh-2=6
CCCCOc1ccc(C2(C)CC(=O)NC2=O)cc1 (stereo not given) | -1
Cc1ccc(-n2sc3ccccc3c2=O)cc1S(=O)(=O)N1CCCCC1 | 96* | HIV RNase H inh-2=48*
COC(=O)C1CCN(C(=O)c2sc3nc(-c4ccc(F)cc4)cn3c2C)CC1 | -2
O=C(CSc1nnnn1-c1ccccc1)CC(=O)Nc1ccc(Cl)cc1 | -32
COc1ccccc1NC(=O)c1nc[nH]c1C(=O)Nc1ccccc1OC | 83* | HIV RNase H inh-2=41
COC(=O)C1=C(C)OC(N)=C(C#N)C1c1ccccc1 (stereo not given) | -41
CCOc1ccccc1C1C(C(=O)Nc2ccccc2OC)=C(C)Nc2nnnn21 (stereo not given) | -15
CCOC(=O)Cc1csc2nc3sc(C)c(C)c3c(=O)n12 | -9
O=C(NCc1ccccc1)c1cccc(S(=O)(=O)N2CCOCC2)c1 | -2
SMILES | HIV RNase H inh-1 | others
O=C(CSc1nnnn1C1CCCCC1)N1CCCC1 | -5
O=C(CCc1ccccc1)Nc1cc(Cl)ccc1O | 6
O=C(CS(=O)(=O)Cc1ccccc1)Nc1nc2c(s1)CCCC2 | -5
COc1ccc(NC(=O)CCN2C(=O)C3CC=C(Cl)CC3C2=O)cc1 (stereo not given) | 3
Cc1ccc(N(CC(N)=O)C2SC(=O)N(Cc3ccccc3)C2=O)cc1 (stereo not given) | 63* | HIV RNase H inh-2=41
CC1=C(C)NC(=S)SC1 | 55* | HIV RNase H inh-2=5
COc1ccc(Cl)cc1NC(=O)CN1CCC(n2nnc3cc(F)ccc32)CC1 | 5
O=C(Nc1ccc(N2CCOCC2)cc1)Nc1cnsn1 | 67* | HIV RNase H inh-2=20
Cc1cc(-c2nnc3n2CCCCC3)c(C)n1-c1ccccc1 | -23
CCc1nnc(NC2=NCCC2)s1 | 3
O=C(OCc1nnc(-c2ccccc2)o1)c1ccc2c(c1)OCCO2 | -38
Cc1cccc(NC(=O)c2cc(-c3ccco3)nc3ccccc23)n1 | 24
CCC(CO)n1cnnc1-c1ccncc1 (stereo not given) | -8
Cc1n[nH]c(C)c1S(=O)(=O)N(CC(=O)Nc1ccc2c(c1)OCCO2)c1ccc(C(C)C)cc1 | 9
CCN1CCN(c2ccc(-n3c(C)nc4c(cnn4-c4ccccc4Cl)c3=O)cc2)CC1 | -16
COc1ccccc1-c1nn2c(-c3ccccc3Cl)nnc2s1 | -2
Cc1cccc(-n2c(O)c(C=Nc3ccc4c(c3)OCO4)c3ccccc3c2=O)n1 | 65* | HIV RNase H inh-2=23
Cc1nn(Cc2ccccc2)c(C)c1NC(=O)c1cc2nc(-c3ccco3)cc(C(F)(F)F)n2n1 | 6
Cc1ccc(C2N(c3cccc(Cl)c3)C(=O)C3CCCN32)o1 (stereo not given) | -19
O=C(CSc1ccccn1)Nc1ccc(Br)cn1 | -23
CCCN1C2=NCCN2c2cc(C)c(C)cc21 | -13
CC(C)Cn1c(=O)c(C(=O)Nc2cnccn2)c(O)c2ccccc21 | -12
